The structures appear in SMILES notation. About 14,000 (4.5%) of roughly 310,000 compounds showed an effect of 50% or more. The effect is printed as a negative number. What follows is part of a selection rich in strong results, with near analogues and random picks from the rest.
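Also: peak tail current of the secondary pulse compared with the same well before compound.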

Sequence of human ether-à-go-go-related gene (hERG) potassium channel (Q12809 whole entry, looked up): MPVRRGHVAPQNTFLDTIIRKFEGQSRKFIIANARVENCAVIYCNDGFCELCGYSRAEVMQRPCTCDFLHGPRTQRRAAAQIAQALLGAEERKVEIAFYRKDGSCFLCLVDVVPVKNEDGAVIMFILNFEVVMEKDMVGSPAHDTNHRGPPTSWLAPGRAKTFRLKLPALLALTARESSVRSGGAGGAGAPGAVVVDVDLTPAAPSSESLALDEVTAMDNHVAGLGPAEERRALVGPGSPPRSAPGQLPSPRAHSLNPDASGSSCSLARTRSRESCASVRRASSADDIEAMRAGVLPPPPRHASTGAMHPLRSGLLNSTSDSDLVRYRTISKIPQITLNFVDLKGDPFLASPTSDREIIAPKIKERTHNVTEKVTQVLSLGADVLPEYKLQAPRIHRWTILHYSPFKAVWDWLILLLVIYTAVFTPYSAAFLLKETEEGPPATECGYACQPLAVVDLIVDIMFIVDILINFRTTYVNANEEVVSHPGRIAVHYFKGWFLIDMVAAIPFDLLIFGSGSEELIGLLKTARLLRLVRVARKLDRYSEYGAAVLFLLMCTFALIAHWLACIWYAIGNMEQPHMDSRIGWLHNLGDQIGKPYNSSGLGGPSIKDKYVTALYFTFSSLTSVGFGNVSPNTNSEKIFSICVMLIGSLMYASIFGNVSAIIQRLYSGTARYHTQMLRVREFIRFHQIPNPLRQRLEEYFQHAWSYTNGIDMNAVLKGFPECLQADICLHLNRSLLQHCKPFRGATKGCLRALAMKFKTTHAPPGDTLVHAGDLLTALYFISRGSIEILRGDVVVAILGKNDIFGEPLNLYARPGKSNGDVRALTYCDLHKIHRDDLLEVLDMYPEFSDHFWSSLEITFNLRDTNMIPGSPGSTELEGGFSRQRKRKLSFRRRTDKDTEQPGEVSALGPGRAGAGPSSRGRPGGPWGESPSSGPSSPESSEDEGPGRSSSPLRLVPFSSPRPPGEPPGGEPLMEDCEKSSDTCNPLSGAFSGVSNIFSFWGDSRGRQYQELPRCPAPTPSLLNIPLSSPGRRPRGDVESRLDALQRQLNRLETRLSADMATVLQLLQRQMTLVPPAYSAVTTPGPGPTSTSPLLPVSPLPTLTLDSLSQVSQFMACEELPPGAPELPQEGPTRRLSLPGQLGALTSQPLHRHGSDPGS

The assay concerns the target human ether-à-go-go-related gene (hERG) potassium channel (human, UniProt Q12809). Description: primary screen, population patch clamp on CHO cells stably expressing hERG; higher = less effect of the substance.
Regarding `Cc1ccc(-c2nnc(SCC(=O)Nc3ccc(S(=O)(=O)N4CCCCCC4)cc3)o2)cc1`, the “hERG current change (%, negative = inhibition) at 10uM” value came to -7.29%.
With `C=CCc1ccc(OCCCCOc2ccc(C(=O)O)cc2)c(OC)c1`, the “hERG current change (%, negative = inhibition) at 10uM” value came out at 14%.
`CCCCc1cc(=O)oc2cc(OCC(=O)NCC3CCC(C(=O)O)CC3)ccc12` (centres unmarked): the “hERG current change (%, negative = inhibition) at 10uM” value came to 18%.
In the case of `CCC(C)(C)NC(=O)C(c1ccccn1)N(C(=O)c1csnn1)c1ccccc1` (centres unmarked), the “hERG current change (%, negative = inhibition) at 10uM” value is 5.39%.
For the compound `O=C1C2CCCCN2C(=O)N1CCCCN1CCN(c2ccc(F)cc2)CC1` (centres unmarked), the “hERG current change (%, negative = inhibition) at 10uM” value came to -44%.
In the case of `COc1ccc(CN2CCN(CC(=O)Nc3ccccc3C(=O)NC3CC3)CC2)cc1F`, the “hERG current change (%, negative = inhibition) at 10uM” value is -91.3%.
Regarding `COc1ccc(C2(C(=O)NCCCN(C)C)CCOCC2)cc1`, the “hERG current change (%, negative = inhibition) at 10uM” value came out at 7.45%.
As for `COCCCNC(=O)C1CCN(S(=O)(=O)N(CC(C)C)CC(C)C)CC1`, the “hERG current change (%, negative = inhibition) at 10uM” value is listed as 13.4%.
In the case of `CC(=O)c1ccc(N2CCN(S(=O)(=O)c3csc(C(N)=O)c3)CC2)cc1` it was -26.1%; in that of `COc1cccc(CNC(=S)Nc2cc(C)cc(C)c2)c1`, 6.62%.
`Cc1nc2c(sc3nc4c(cc32)COC(C)(C)C4)c(=O)n1Cc1ccccc1`: the “hERG current change (%, negative = inhibition) at 10uM” value is given as -10.6%.
In the case of `O=C(Nc1ccc(Br)cc1)C1CCN(C(=O)c2ccco2)CC1` it was -14%; in that of `Cc1nn(-c2ccccc2)c(Cl)c1C(=O)N1CCN(c2ncnc3c2cnn3-c2ccccc2)CC1`, -29.1%; in that of `Cc1ccc(Nc2ccc3nonc3c2[N+](=O)[O-])cc1`, 2.88%.
As for `O=C(CCOc1ccccc1)N1CCN(S(=O)(=O)c2cccs2)CC1`, the figure is -9.15%; as for `Cc1cc(NC(=S)N(CCCN2CCN(C)CC2)Cc2ccco2)ccc1Cl`, -68.2%.
In the case of `C=C1C[C@@]23CCC4[C@@](C)(CCC[C@@]4(C)C(=O)OC)C2CC[C@]1(OC(C)=O)C3` (some centres unmarked) it was 10.8%; in that of `COc1ccccc1C(=O)NCCC(=O)NC(C)c1ccc(-n2ccnc2)cc1` (centres unmarked), -17.1%; in that of `O=C(COc1ccc(F)cc1)N(Cc1cccs1)C1CCS(=O)(=O)C1` (centres unmarked), -33.4%.
As to `C/C(=N\NC(=O)c1cccnc1)c1ccc(OC2OCCOC2Oc2ccc(/C(C)=N/NC(=O)c3cccnc3)cc2)cc1` (centres unmarked), the “hERG current change (%, negative = inhibition) at 10uM” value is recorded as 8.81%.
In the case of `COc1cc(C)ccc1OCc1cc(C(=O)NCCN2CCOCC2)no1` it was 2.08%; in that of `COCCNC(=O)c1ccc(C)c(NC(=O)C2=C(C)OCCS2)c1`, 21.1%.
`CCN(CC)S(=O)(=O)c1ccc(S(=O)(=O)N2CCN(C(=O)c3ccco3)CC2)cc1`: the “hERG current change (%, negative = inhibition) at 10uM” value was 4.56%.
Take `COc1ccc(C(=O)N2CCC(C(=O)N3CCN(Cc4ccccc4)CC3)CC2)cc1`: the “hERG current change (%, negative = inhibition) at 10uM” value is reported as -9.58%.
For `CCOc1ccccc1-c1nnc(SCC(=O)NC2CC3CCC2C3)n1CC` (centres unmarked), the “hERG current change (%, negative = inhibition) at 10uM” value is reported as -3.89%.
As for `CCC(C)(C)NC(=O)C(c1ccc(F)cc1)N(Cc1cccc(OC)c1)C(=O)c1cnccn1` (centres unmarked), the “hERG current change (%, negative = inhibition) at 10uM” value was found to be 9.72%.
With `CCOC(=O)C1(CCOc2ccccc2)CCN(CC(O)CO)CC1` (centres unmarked), the “hERG current change (%, negative = inhibition) at 10uM” value is recorded as -26.9%.
Regarding `CN(CC(=O)Nc1cccc(F)c1)C(=O)Cc1n[nH]c(=O)c2ccccc12`, the “hERG current change (%, negative = inhibition) at 10uM” value is 5.31%.
In the case of `COc1ccccc1NS(=O)(=O)c1ccc(-c2cc(C)no2)s1` it was -69.5%.
With `Cc1cccc(NC(=O)CN2C(=O)S/C(=C\c3ccccn3)C2=O)c1`, the “hERG current change (%, negative = inhibition) at 10uM” value is 30.2%.
As for `O=C(CN1CCCCC1)Nc1ccccc1NC(=O)CN1CCCCC1`, the figure is 3.83%; as for `CCOC(=O)C1(CCOc2ccccc2)CCN(Cc2ccc(C)o2)CC1`, -75%.
`Cc1onc(-c2ccccc2Cl)c1C(=O)Nc1cccc(-c2cn3cccnc3n2)c1`: the “hERG current change (%, negative = inhibition) at 10uM” value amounted to -24.8%.
For `O=C(COC(=O)CCNS(=O)(=O)c1cccs1)Nc1cc(C(F)(F)F)ccc1Cl`, the “hERG current change (%, negative = inhibition) at 10uM” value is on record as -26.1%.
In the case of `Cc1nc2ccccc2n1-c1nc(-c2ccco2)cc(C(F)(F)F)n1` it was 5.46%; in that of `CCN(CC)C(=S)SCC(=O)Nc1cccc(C(F)(F)F)c1`, -10%.
As for `O=c1c2ccccc2nc(/C=C/c2ccc([N+](=O)[O-])o2)n1CCCO`, the figure is -51.7%; as for `COc1ccc(CNS(=O)(=O)c2cc(Br)cc3c2N(C(C)=O)C(C)C3)cc1` (centres unmarked), -40.9%; as for `CCCCCN(C(=O)COC(=O)CSc1ccc([N+](=O)[O-])cc1)c1c(N)n(CCCC)c(=O)[nH]c1=O`, -40.5%.
On to `CC(=O)Oc1ccc(C(=O)Nc2cccc(-c3nnc(-c4ccco4)o3)c2)cc1`, for which the “hERG current change (%, negative = inhibition) at 10uM” value is recorded as 0.775%.
Turning to `C#Cc1ccc(CN2CCCC(C(=O)Nc3ccccc3Oc3cccnc3)C2)cc1` (centres unmarked), the “hERG current change (%, negative = inhibition) at 10uM” value is -58.5%.
In the case of `COc1ccc(C)cc1NC(=O)Nc1ccc(C(=O)N2CCCC2)cc1` it was -23%.
On to `CCc1ccc(NC(=O)CS(=O)CC(=O)NC(C)CCc2ccco2)cc1` (centres unmarked), for which the “hERG current change (%, negative = inhibition) at 10uM” value is listed as 9.65%.
Consider `CN(C)CCNc1ncnc2sc(-c3ccccc3)cc12`, for which the “hERG current change (%, negative = inhibition) at 10uM” value was determined as -21.1%.
In the case of `COc1ccc(NC(=O)CCCN2C(=O)CN(C)C2=O)c(OC)c1` it was -4.4%.
As for `CN(C)S(=O)(=O)c1ccc2c(c1)C(=O)c1cc(S(=O)(=O)N(C)C)ccc1CC2`, the figure is 7.08%; as for `Cc1cc(C)c(C)c(S(=O)(=O)NCC(=O)N2CCCC2)c1C`, 7.49%; as for `C[C@]12CCC(=O)C=C1CCC1C2CC[C@@]2(C)C1CC[C@@]2(O)CC#N` (some centres unmarked), -59.8%.
As for `CC1=C2[C@@H]3OC(=O)[C@H](C)C3CC[C@@]2(C)C=CC1=O` (some centres unmarked), the figure is 27.7%; as for `CC(C)(C)NC(=S)NC(=O)C12CCC3CC(CC(C3)C1)C2`, 6.45%.
Turning to `CCn1c(CSc2ncn[nH]2)nc2cc(C(=O)O)ccc21`, the “hERG current change (%, negative = inhibition) at 10uM” value is on record as -4.97%.
For the compound `COc1ccc(-n2c(SCC(=O)NNC(=O)c3ccc(C)cc3)nnc2-c2ccncc2)cc1`, the “hERG current change (%, negative = inhibition) at 10uM” value is given as -58.6%.
As for `CCOP(=O)(c1ccccc1)C1(O)CCCCC1` (centres unmarked), the figure is -1.86%; as for `Cc1ccc(S(=O)(=O)NCCC(c2ccccc2)c2ccco2)cc1` (centres unmarked), 0.23%.
In the case of `CCOc1cc(/C=N/Nc2nc(N3CCCC3)nc(N3CCCC3)n2)ccc1O`, the “hERG current change (%, negative = inhibition) at 10uM” value was -61.4%.
In the case of `O=C1Nc2cc(C(=O)NCCCN3CCOCC3)ccc2S/C1=C/c1ccccc1F` it was -29.8%; in that of `O=C(O)Cn1nc2c3c(cccc3c1=O)-c1ccccc1-2`, 8.18%; in that of `CCN(CC)CCN1C(=O)c2ccccc2NC1c1ccc(N(C)C)cc1` (centres unmarked), -46.6%.
In the case of `Cc1cc(C)cc(OCC(=O)NC(C)c2ccccc2)c1` (centres unmarked) it was 15.2%.
In the case of `Cl.NNc1nc(-c2ccccc2)cs1` it was 29.7%; in that of `CCOC(=O)c1ccccc1NC(=S)N1CCN(C2CCCCC2)CC1`, -62.3%; in that of `Fc1ccccc1-c1csc(=Nc2cccnc2)n1CCCn1ccnc1`, -60.1%.
In the case of `CCc1nn(CC(=O)N2CCN(c3cc(C)ccc3C)CC2)c(=O)c2cc3occc3n12`, the “hERG current change (%, negative = inhibition) at 10uM” value is 13%.
As for `CCn1c(=O)c(C(=O)CN2c3ccccc3CC2C)c(N)n(Cc2ccccc2)c1=O` (centres unmarked), the figure is 3.42%.
In the case of `CCN(CC)CCn1c(NCc2ccc(OC)cc2)nc2ccccc21` it was -65.5%; in that of `CN(C)S(=O)(=O)c1ccc(N2CCCC2)c(C(=O)Nc2ccccc2Br)c1`, -58.3%; in that of `Nn1c(SCC(=O)N2CCN(S(=O)(=O)c3ccc(Cl)cc3)CC2)nnc1-c1cccs1`, -52.1%.
For `COc1cc(NC(N)=S)c(OC)cc1Cl`, the “hERG current change (%, negative = inhibition) at 10uM” value amounted to 6.66%.
In the case of `CN1CCc2c(sc(NC(=O)c3ccc4ccccc4c3)c2C(N)=O)C1.Cl` it was -5.05%; in that of `Cc1ccc(C)n1-c1ncc(Br)cn1`, 6.58%; in that of `O=[N+]([O-])c1ccc(N2CCOCC2)c2cccnc12`, -25%.
As for `Cc1ccc(CNc2ncc(-c3ccc4c(c3)OCO4)n2C)cc1.O=C(O)C(=O)O`, the “hERG current change (%, negative = inhibition) at 10uM” value is recorded as -59%.
As for `O=C(CCC1N=C2c3ccccc3N=C(SCC(=O)NCC3CCCO3)N2C1=O)NCc1ccc(F)cc1` (centres unmarked), the figure is 2.89%; as for `COc1ccc(NC(=O)c2ccc([N+](=O)[O-])o2)cc1`, 11.1%; as for `COc1ccc(N2CCN(C3CCCN(Cc4ccc(F)cc4Cl)C3)CC2)cc1` (centres unmarked), -35.2%.
As for `CSc1ccc(CC(=O)N2CCC(n3nccc3NC(=O)C3CC3)CC2)cc1`, the “hERG current change (%, negative = inhibition) at 10uM” value was -8.47%.
As to `Clc1ccc(-c2ccc(/C=N/Nc3nncc(-c4ccccc4)n3)o2)cc1`, the “hERG current change (%, negative = inhibition) at 10uM” value is on record as 20.8%.
On to `O=c1c2ccccc2oc2cc(NCCCn3ccnc3)ccc12`, for which the “hERG current change (%, negative = inhibition) at 10uM” value was -60.9%.
As for `COc1ccccc1Nc1nc(N)nc(CN2CCC(C)CC2)n1`, the figure is -67.5%; as for `COC(=O)Cc1ccc(NC(=S)N2CCN(CCO)CC2)cc1`, 3.63%.
As for `O=C(N/C(=C/c1ccccc1)C(=O)N1CCOCC1)c1ccc([N+](=O)[O-])cc1`, the figure is -64.2%; as for `CCOc1ccc2nc(NC(=O)CN3CCC(n4nnc5cc(F)ccc54)CC3)sc2c1`, -40.1%.
For `CCN(CC)C(=O)N1CCN(C(=O)N2CCOCC2)CC1`, the “hERG current change (%, negative = inhibition) at 10uM” value turned out to be 29.8%.
On to `CN1C2CCC1CC(N(CCc1ccccc1)C(=O)c1ccc(Cl)cc1)C2.Cl` (centres unmarked), for which the “hERG current change (%, negative = inhibition) at 10uM” value is given as -83.2%.
Consider `O=C(c1ccc(-c2ccc([N+](=O)[O-])cc2)o1)N1CCCCCCC1`, for which the “hERG current change (%, negative = inhibition) at 10uM” value was found to be -22.7%.
As to `COc1ccccc1CNC(=O)CN1CCC(n2cnc3cc(F)ccc32)CC1`, the “hERG current change (%, negative = inhibition) at 10uM” value is given as -66%.
As to `CCCCN(CC)C(=O)C1CCC(=O)N(c2ccc(OC)cc2)C1c1ccc(OC)c(OC)c1` (centres unmarked), the “hERG current change (%, negative = inhibition) at 10uM” value worked out at -10.2%.
For `Cc1cc(Cl)ccc1OCC(=O)NNC(=O)C1CSC2(C)CCC(=O)N12` (centres unmarked), the “hERG current change (%, negative = inhibition) at 10uM” value is listed as -18.5%.
As for `CC1=CN2C(=N)/C(=C/c3ccc(Sc4ccc(C)cc4)o3)C(=O)N=C2S1`, the figure is 10.1%.

The values above are taken from paper PMC4336329 (PLoS ONE, 2015).
